The values that follow come from PubChem BioAssay AID504832 (National Center for Advancing Translational Sciences (NCATS), 2011).

Out of some 310,000 compounds screened, about 18,000 (5.8%) were called active. Inconclusive results (about 22%) are left out. Calls come from the whole dose curve; as a rule, active = well fitted inhibition curve with a large enough effect; inconclusive = small, poorly fitted or top-dose-only effect, or another doubt; inactive = no such curve, though single readings can be large or run the other way. The entries come from a sample that favours actives as a whole. A call without a number means that no potency is given here.
Potency is the fitted concentration of half-maximal effect.

A short description of this test: Primary qHTS for delayed death inhibitors of the malarial parasite plastid, 48 hour incubation. The following applies: P. falciparum luciferase growth in erythrocytes; series mostly up to 28.7 µM. The method in brief:
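In quantitative HTS format, infected erythrocytes bearing luciferase-reporter parasites were treated for a single generation at 37 C. Luminescence after adding detection reagent served as the growth measure.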
In general terms: In qHTS, concentration-response curves come from the screen itself.
As to `COc1ccc(C(=O)NC(=S)Nc2ccc(N3CCCC3)cc2)cc1OC`, the Potency entry was “inactive”.
Take `Cc1cccc(N(Cc2ccccc2)C(=O)c2cc(S(=O)(=O)N3CCOCC3)ccc2F)c1`: the Potency was 11.7 µM (active).
Consider `COc1cc(/C=N/N2CCN(c3ccccc3)CC2)ccc1OC(C)=O`, for which the Potency entry is “inactive”.
As for `Nc1ccn(C2CC(O)C(CO)O2)c(=O)n1` (stereo not given), the Potency result was “inactive”.
On to `Cc1ccc(C)c(OCc2cc(C(=O)N3CCN(c4cnccn4)CC3)no2)c1`, for which the Potency entry is “inactive”.
In the case of `CN1C/C(=C/c2cccs2)C(=O)/C(=C\c2cccs2)C1`, the Potency entry was “inactive”.
In the case of `Cc1ccc(O)c(NC(=O)COc2cc(C)ccc2C)c1` it was 2.94 µM (active); in that of `Cc1cc(NC(=O)COC(=O)c2ccc(F)c(S(=O)(=O)N3CCOCC3)c2)no1`, “inactive”; in that of `COc1ccccc1CN1CC(C(=O)NCCc2cn[nH]c2)CCC1=O` (stereo not given), “inactive”.
For `CC(NC(=O)c1cc2cc(Cl)ccc2oc1=N)c1ccccc1` (stereo not given), the Potency entry is “inactive”.
In the case of `COc1ccc(C)cc1NC(=O)CNCc1cccs1` it was “inactive”; in that of `Cc1onc(-c2ccccc2)c1C(=O)N=C(N)c1ccc(Cl)cc1`, “inactive”.
With `Cc1ccc(C(=O)CS(C)(=O)=O)cc1`, the Potency entry was “inactive”.
In the case of `CCC(=O)Nc1ccc(S(=O)(=O)Nc2c(NC)c3ccccc3oc2=O)cc1` it was “inactive”.
In the case of `COc1ccc(Cc2cc(-c3ccc(F)cc3)n[nH]c2=O)cc1` it was “inactive”; in that of `COc1ccc(-c2cc(C(=O)N3CCN(Cc4ccc5c(c4)OCO5)CC3)on2)cc1OC`, “inactive”.
Turning to `COc1ccc2cc(C(=O)O)n(CC(=O)c3ccccc3)c2c1`, the Potency result is “inactive”.
Consider `C=CCN1C2CCCC1CC(NC(=S)Nc1cccc(OC)c1)C2` (stereo not given), for which the Potency result was “inactive”.
`O=C(NC1CCCC1)C(c1ccco1)N(C(=O)c1csnn1)c1ccccc1` (stereo not given): the Potency entry is “inactive”.
`CC1CCN(C(=O)C2CCN(S(=O)(=O)N3CCC4(CC3)OCCO4)CC2)CC1`: the Potency result is “inactive”.
For the molecule `COc1cccc(CN2CCN(Cc3ccc4cccc(F)c4n3)CC2CCO)c1` (stereo not given), the Potency result is “inactive”.
As to `CCOC(=O)C1CCN(C(=O)c2oc3ccc(S(=O)(=O)N4CCCCCC4)cc3c2C)CC1`, the Potency was 11.7 µM (active).
On to `Oc1c(C=Nc2cccc3nsnc23)ccc2ccccc12`, for which the Potency entry is “inactive”.
In the case of `Cc1ccc(S(=O)(=O)N(C)CC(=O)NCC(c2ccc(F)cc2)N2CCOCC2)cc1` (stereo not given), the Potency is 9.28 µM (active).
For the molecule `CCCCc1nc2cc(C(=O)NCCc3cnn(C)c3)ccc2o1`, the Potency entry was “inactive”.
In the case of `COc1ccc(S(=O)(=O)NC(C)c2ccccc2)cc1C(=O)N1CCCCC1` (stereo not given) it was “inactive”; in that of `OC(CNCc1ccc(Cl)c(Cl)c1)c1ccccc1` (stereo not given), 5.86 µM (active).
In the case of `COc1ccc(CNC(=O)c2cc(=O)c3c(C)cc(C)cc3o2)cc1` it was “inactive”.
For `COc1ccc(C(C)NC(=O)C2CCCC2)cc1` (stereo not given), the Potency result is “inactive”.
On to `O=C(Cn1c(-c2ccccn2)nc2ccccc21)NCCN1CCOCC1`, for which the Potency entry is “inactive”.
For the molecule `COc1cc(OC)c(C(=O)OCC(=O)N2CC(=O)Nc3ccccc32)cc1OC`, the Potency result was “inactive”.
Turning to `CCc1ccc(N2CC(C(=O)N3CCCCCC3)CC2=O)cc1` (stereo not given), the Potency result was “inactive”.
In the case of `O=C(COc1ccccc1Cl)Nc1ccccc1C(=O)NC1CC1` it was “inactive”; in that of `CN(C)CCCN1C(=O)CSC1c1ccc([N+](=O)[O-])cc1` (stereo not given), “inactive”.
As for `COc1ccc(CCn2c(=N)c(C(=O)NCc3ccco3)cc3c(=O)n4cccc(C)c4nc32)cc1`, the Potency was 0.465 µM (active).
Take `COc1cc(NC(=O)CSC(=S)N2CCCC2)c(OC)cc1Cl`: the Potency result is “inactive”.
As to `CCOC(=O)C1(CCOC)CCN(Cc2cc3ccccc3s2)CC1`, the Potency result was “inactive”.
Take `O=C(O)Cc1sc(-c2ccccc2)nc1-c1cccs1`: the Potency result was “inactive”.
On to `O=C(CNc1cccc(S(=O)(=O)N2CCCCC2)c1)Nc1ccccc1F`, for which the Potency result is “inactive”.
`CC[n+]1c(C)n(-c2ccccc2)c2ccc(NC(C)=O)cc21`: the Potency is 4.65 µM (active).
With `Cc1cc(C(=O)Nc2nnc(C3CC3)s2)c(C)s1`, the Potency entry was “inactive”.
Regarding `CC[C@]1(c2ccccc2OC)C(=O)N(C(=O)OC)N1C(=O)OC`, the Potency result was “inactive”.
Regarding `O=C(c1cc(S(=O)(=O)N2CCOCC2)ccc1Cl)N1CCOCC1`, the Potency result was “inactive”.
For the molecule `Cc1[nH]nc(-c2ccc(OCc3cnn(-c4ccccc4)c3)cc2O)c1Oc1ccc(Cl)cc1`, the Potency is 5.22 µM (active).
In the case of `O=C(Nc1cccc(OCC(=O)N2CCOCC2)c1)C1CCCCC1` it was “inactive”.
Take `COc1ccc(S(=O)(=O)N2CCN(C(=S)NCC3CCCO3)CC2)cc1OC` (stereo not given): the Potency was 1.85 µM (active).
In the case of `CC1CCCCN1C(=S)NCc1ccccc1` (stereo not given) it was “inactive”.
In the case of `COc1ccc(-n2c(SCC(=O)OC(C)C)nnc2-c2ccccn2)cc1` it was “inactive”; in that of `C(=N\N1CCN(c2ccccn2)CC1)/C1=C(N2CCOCC2)C(=C/c2ccccc2)/CC1`, 10.4 µM (active).
`COc1ccc(OC)c(C(=O)c2ccc(Cl)cc2)c1`: the Potency result is “inactive”.
In the case of `COc1ccc(C(=O)N2CCCC(C(=O)c3ccccc3OC)C2)cc1OC` (stereo not given) it was “inactive”; in that of `COC(=O)c1[nH]c2ccccc2c1NC(=O)CN1CCCc2ccccc21`, 2.08 µM (active).
`CC(CC(=O)N1CCN(c2ccccc2)CC1)c1ccccc1` (stereo not given): the Potency result is “inactive”.
In the case of `COc1ccc(C2=NN(C(=O)CCC(=O)O)C(c3cccs3)C2)cc1OC` (stereo not given) it was “inactive”; in that of `Cc1cccc(C(=O)NCC(=O)OCC(=O)N2CC3(C)CC2CC(C)(C)C3)c1` (stereo not given), “inactive”; in that of `COc1ccc(C(=O)NCC(=O)N/N=C/c2ccc([N+](=O)[O-])o2)cc1OC`, 6.57 µM (active).
As to `Cc1cccn2c(=O)c3cc(C(=O)NC4CCCCC4)sc3nc12`, the Potency result is “inactive”.
With `COc1ccc2c(c1)C(SCC(=O)NCc1ccccc1)CC(C)(C)O2` (stereo not given), the Potency result is “inactive”.
In the case of `COc1ccccc1CCCNC(=O)C1CCC(=O)N(CCN2CCOCC2)C1` (stereo not given) it was “inactive”; in that of `Cc1cc(C(F)(F)F)nc(SCC(=O)Nc2nccs2)n1`, “inactive”.
On to `O=C1CCCN1C(=O)COc1ccc([N+](=O)[O-])cc1`, for which the Potency result is “inactive”.
For the molecule `O=[N+]([O-])c1ccc(C=Nc2ccc(Cl)cc2Cl)s1`, the Potency is 10.4 µM (active).
Take `CN(C)CCNC(=O)c1[nH]nc2c1CCc1ccccc1-2`: the Potency entry is “inactive”.
In the case of `Cc1ccc(-n2ncc3c2CC(C)(C)CC3NC(=O)CCc2cnn(C)c2)cc1` (stereo not given) it was “inactive”.
As to `CCN1C(=NCCc2cccnc2)N[C@@H](c2ccccc2)C(C(=O)OC)=C1C`, the Potency entry was “inactive”.
